# Assay outcomes deposited in PubChem BioAssay by The Scripps Research Institute Molecular Screening Center.
# Sampled rows, rich in hits. Any-hit rate of the full collection: about 3.5%.
# GPR151 ag: human GPR151 activation | Q8TDV0 | PathHunter beta-arrestin GPR151 cells, luminescence | activation, % at 11.2 µM | 650,000 compounds, 1% hits | AID 1508602; in the data active means activation above about 4.9%;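 further: 0% = median of compound wells and 100% = cells with positive control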
# TEAD-YAP inh: TEAD-YAP interaction inhibition | inhibition, % at 9.12 µM | 640,000 compounds, 1.4% hits | HEK-TIYL cells, TEAD-Gal4/YAP UAS-luciferase luminescence; in the data active means inhibition above about 32%;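 further: 0% = median of test compound wells and 100% = reference inhibitor wells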
# MITF inh: inhibitors of human MITF. O75030. 650,000 compounds, 0.91% hits. inhibition, % at 2.6 µM. AlphaScreen MITF homodimerization, bead proximity signal; in the data active means inhibition above about 50%;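 further: 0% = vehicle wells with protein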
# Target sequence (O75030 whole entry, looked up): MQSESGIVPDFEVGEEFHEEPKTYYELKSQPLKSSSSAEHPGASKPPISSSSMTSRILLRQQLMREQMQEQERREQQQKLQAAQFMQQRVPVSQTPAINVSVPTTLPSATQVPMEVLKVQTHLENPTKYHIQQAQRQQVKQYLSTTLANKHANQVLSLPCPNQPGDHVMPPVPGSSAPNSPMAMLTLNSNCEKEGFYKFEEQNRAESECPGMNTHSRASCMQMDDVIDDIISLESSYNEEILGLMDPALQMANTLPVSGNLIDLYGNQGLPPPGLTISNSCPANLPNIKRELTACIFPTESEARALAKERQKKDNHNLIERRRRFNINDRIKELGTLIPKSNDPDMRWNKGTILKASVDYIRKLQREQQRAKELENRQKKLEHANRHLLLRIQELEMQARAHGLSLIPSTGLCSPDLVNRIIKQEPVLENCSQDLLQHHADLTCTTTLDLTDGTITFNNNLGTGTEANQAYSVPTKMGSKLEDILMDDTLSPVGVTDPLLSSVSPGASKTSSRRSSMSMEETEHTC
# FBW7 act: activators of human E3 ligase FBW7; AlphaScreen FBW7–phospho-cyclin E peptide binding, activator screen; normalized activity (activation), % at 26.1 µM; 650,000 compounds, 0.13% hits; AID 1259310; in the data active means normalized activity above about 1.9%;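 further: purified mutant Fbw7 with reduced substrate affinity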
# MITF inh conf: human MITF inhibition, confirmation. 4,700 compounds, 16% hits. shares compounds with MITF inh. AlphaScreen MITF homodimerization, biotin/His-MITF beads. AID 1259372. inhibition, % at 2.6 µM;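 active means inhibition above a cutoff derived from the DMSO control wells, cut at about 28% in these data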;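 further: 0% = MITF dimer wells with DMSO only; inhibitors lower the bead chemiluminescence by keeping MITF from dimerizing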
# AlphaScreen DR: AlphaScreen optical interference, dose response counter-screen | shares compounds with MITF inh | AlphaScreen optical interference counterscreen, cell-free | IC50, µM | 480 compounds, 6% hits; call rule not given here
# AlphaScreen intf2: optically interferes with AlphaScreen signal. shares compounds with MITF inh. LysRS AlphaScreen counterscreen, signal interference, triplicate. inhibition, % at 2.6 µM. 4,700 compounds, 7.6% hits;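 active means inhibition above a cutoff derived from the DMSO control wells, cut at about 30% in these data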
# * hit, by the source's call; i = inactive; · = not tested or not shown.
SMILES,GPR151 ag,TEAD-YAP inh,MITF inh,FBW7 act,MITF inh conf,AlphaScreen intf2,others
C=CCn1c(SCC)nnc1-c1ccc([N+](=O)[O-])cc1,1,0,9,0,·,·,
O=C(N/N=C/c1ccccn1)C1=NNC(=O)C1CCO (centres undefined),0,-6,65*,-1,31*,96*,
CCN1C(=O)/C(=C\C(C)=C\c2ccco2)SC1=S,0,-6,18,0,·,·,
COCc1cc(C)nc(SCCN(C)C)c1C#N,0,-4,51*,0,11,8,
O=S(=O)(c1ccc2ccccc2c1)N1CCC(N2CCN(Cc3ccccc3)CC2)CC1,-2,11,57*,0,6,15,
CN(C(=O)N1CCN(C(=O)N(C)c2ccccc2)CC1)c1ccccc1,-1,1,14,0,·,·,
O=C1C2C(c3ccccc3)C=CC(c3ccccc3)C2C(=O)N1c1ccc(O)cc1 (centres undefined),0,-4,1,0,·,·,
O=C(NCCc1nnc2n1CCN(CC1CCCCC1)CC2)C1CCCO1 (centres undefined),-1,0,10,0,·,·,
O=C(CN1CCN(Cc2ccccc2)CC1)N1CCCc2ccccc21,-2,19,72*,0,-3,2,
COc1ccc(C2=N/C(=C\c3c(F)cccc3Cl)C(=O)O2)cc1OC,1,-3,4,0,·,·,
C=CCc1ccc(OCCN(C)C)c(OC)c1,1,-1,82*,-1,2,15,
CC1=CC(C)(C)N(C(=O)CNCCCN2CCOCC2)c2cc(C)ccc21,-1,-1,56*,0,6,17,
Cc1ccc(S(=O)(=O)NCC(=O)Nc2ccc(Oc3ccccc3)cc2)cc1,-1,-1,8,0,·,·,
N#CC1=C(N)N(c2ccc([N+](=O)[O-])cc2)C2=C(C(=O)CCC2)C1c1ccccc1 (centres undefined),0,2,4,0,·,·,
Cc1ccc(C(=O)NNC(=O)c2ccc([N+](=O)[O-])cc2Cl)cc1,0,7,18,0,·,·,
O=C(Nc1ccccc1-n1ccnc1)c1ncoc1-c1ccccc1C(F)(F)F,1,6,8,0,·,·,
O=[N+]([O-])c1cccc(CN2CCN(S(=O)(=O)c3ccc(F)cc3)CC2)c1,0,-6,57*,0,11,16,
CC(=O)c1ccc2c(c1)CC(c1nc3ncc(-c4ccnc(N)n4)cc3[nH]1)CO2 (centres undefined),2,11,51*,1,23,-12,
COC(=O)COc1ccc(NS(=O)(=O)c2ccc(NC(C)=O)cc2)cc1,-1,4,9,1,·,·,
COc1ccc(C(=O)N2CCN(Cc3ccc4ccccc4c3)CC2)cc1OC,0,38*,70*,0,12,22,
COc1cc(CN2CCN(c3ccccc3F)CC2)c([N+](=O)[O-])cc1OC,0,-3,64*,0,12,6,
O=[N+]([O-])c1cccc(CN2CCC(N3CCCCC3)CC2)c1,-1,-38,57*,0,-14,-5,
O=C(CSc1ccc(-c2ccccn2)nn1)c1ccccc1,0,-44,53*,-2,88*,100*,
O=C(O)CCCNC(=O)/C(=C\c1ccc(Cl)cc1)NC(=O)c1ccccc1,0,6,5,0,·,·,
N#Cc1c(-c2ccco2)cc(-c2ccco2)nc1N,-1,5,85*,-1,73*,20,AlphaScreen DR=>6.5
SMILES,GPR151 ag,TEAD-YAP inh,MITF inh,FBW7 act,MITF inh conf,AlphaScreen intf2,others
CC(CCC(N)=O)C(=O)c1ccccc1 (centres undefined),0,13,4,0,·,·,
COc1ccc(-n2nnnc2SCC(=O)Nc2ccc3c(c2)OCCO3)cc1OC,-1,1,-3,0,·,·,
O=C(CNCCN1CCOCC1)N1CCc2ccccc2C1,-1,-6,71*,0,3,1,
O=[N+]([O-])c1ccccc1CN1CCC(N2CCCCCC2)CC1,0,6,79*,0,4,0,
COc1ccccc1OCC(=O)NC1CCCCCC1,0,-53,-21,0,·,·,
CCC1CN(CC(=O)NC2C3CC4CC(C3)CC2C4)Cc2cc(OC)ccc2O1 (centres undefined),1,-5,60*,0,-1,6,
CS(=O)(=O)N1CCN(c2ccc([N+](=O)[O-])c(N3CCN(Cc4ccccc4)CC3)c2)CC1,0,10,83*,0,-5,-3,
CC(NC(=O)C1CCN(Cc2ccccc2)CC1)c1ccccc1 (centres undefined),0,4,53*,0,10,7,
COc1cccc(Nc2nnc(SCC(=O)NNC(=O)C3CC3)s2)c1,0,3,3,0,·,·,
COc1ccc(CNC(=O)c2cnn3c(C)c(Cc4cccc(Cl)c4)c(C)nc23)cc1,1,21,7,0,·,·,
O=C(COC(=O)c1ccc2c(c1)C(=O)N(c1cccc(Cl)c1)C2=O)c1ccc([N+](=O)[O-])cc1,0,3,1,0,·,·,
COc1cc2cc3c(N)c(C(=O)Nc4sc(C)c(C)c4C#N)sc3nc2cc1OC,1,-1,62*,0,70*,22,AlphaScreen DR=>6.5
O=C1NC(c2ccccc2)=C([N+](=O)[O-])C(c2cccc(F)c2)N1 (centres undefined),2,12,76*,0,-5,-8,
CN1CCN(C(=O)C2CCCN(S(=O)(=O)c3ccccc3[N+](=O)[O-])C2)CC1 (centres undefined),4,2,82*,0,10,15,
COc1cc(CN2CCN(CCO)CC2)cc(Br)c1O,0,-2,67*,0,-2,9,
O=C(NNC(=O)c1cc(Br)ccc1O)Nc1ccccc1C(F)(F)F,-2,0,-1,0,·,·,
O=C(c1ccc(Cl)cc1[N+](=O)[O-])N1CCN(C/C=C/c2ccccc2)CC1,1,6,11,0,·,·,
CN(C)S(=O)(=O)Nc1ccc(N2CCC(NCCc3cccs3)CC2)cc1,0,6,63*,0,11,14,
COc1cccc(COCC(O)CN2CC3(C)CC2CC(C)(C)C3)c1 (centres undefined),-1,2,68*,0,11,10,
COc1ccc(CN2CCN(CC3CC=CCC3)CC2)c(OC)c1OC (centres undefined),1,12,66*,0,-19,-2,
O=C(O)C1C(=O)Nc2ccccc2C1=O (centres undefined),0,5,-1,0,·,·,
Cc1ccccc1CN1CCC(CN)CC1,0,11,-4,0,·,·,
FC(F)(F)c1ccccc1CN1CCC(N2CCCC2)CC1,1,0,57*,0,7,13,
CC(=O)Nc1ccc(Nc2nc(N3CCN(c4ccccn4)CC3)nc3c2ncn3-c2ccccc2)cc1,4,22,4,0,·,·,
COc1cc(OC)cc(-c2ncc3ccccn23)c1,0,0,67*,-1,2,15,
